# Test results published in PubChem BioAssay (EPA / NIEHS).
# Results filed as inconclusive are left out. Active and inactive are the calls of the source. Rule for the calls, unless noted: active = hit-call score of the fitted dose curve at least 0.9, where 1 is the maximum; inactive = score below 0.9.
# Tests used:
# [1] = APR_HepG2_CellCycleArrest_1hr: Apredica 1-hour HepG2 Assay for Cell Cycle Arrest (AID 2282666); settings: high-content imaging, actives raise or lower the signal
# Method in brief: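 HepG2 cells exposed for 1 h to 0.39–200 uM compound (0.5% DMSO). Fixed, Hoechst-stained nuclei imaged by ArrayScan; DNA content quantified by Cell Cycle analysis; bidirectional fit against DMSO.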
# [2] = ACEA_ER_80hr: ACEA Biosciences xCELLigence Real-Time Cell Analysis on Estrogen Receptor Agonism for Proliferation (AID 2282667; active = hit-call score of the fitted dose curve at least 0.9, where 1 is the maximum); settings: T47D proliferation, impedance (xCELLigence), 80 h
# Method in brief: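 Real-time impedance growth kinetics of human T-47D breast cells read 80 h after dosing, gain-of-signal fitted relative to DMSO. Compounds: 1:4 serial series, top final concentration 100 uM, n = 2.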
# [3] = APR_HepG2_MicrotubuleCSK_1hr: Apredica 1-hour HepG2 Assay for Microtubule CSK Stabilty (AID 2282669); settings: HepG2 microtubule cytoskeleton imaging, actives raise or lower the signal
# Method in brief: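 HepG2 cells exposed 1 h to 0.39–200 uM compound (0.5% DMSO, duplicates), then formaldehyde-fixed, permeabilized and immunostained for alpha-tubulin with Hoechst nuclei. Imaged by ArrayScan high-content analysis; bidirectional fit versus DMSO.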
# [4] = APR_HepG2_NuclearSize_1hr: Apredica 1-hour HepG2 Assay for Nuclear Size (AID 2282670); settings: high-content imaging, actives raise or lower the signal
# Method in brief: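 HepG2 cells dosed 1 hr with 0.39–200 uM compound (0.5% DMSO), formaldehyde-fixed, Hoechst 33342-stained and imaged at 20x; nuclear diameter from nuclear stain, fitted bidirectionally against DMSO.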
# [5] = APR_HepG2_P-H2AX_1hr: Apredica 1-hour HepG2 Assay for H2AX Phosphorylation (AID 2282673); settings: high-content imaging, actives raise or lower the signal
# Method in brief: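 HepG2 dosed 1 hr at 0.39-200 uM (0.5% DMSO final), duplicate. Fixed in 3.7% formaldehyde, Triton permeabilized, immunostained for phospho-histone H2A.x (1:200) with Hoechst 33342; ArrayScan 20x imaging, bidirectional fit vs DMSO.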
# [6] = APR_HepG2_MitoMass_1hr: Apredica 1-hour HepG2 Assay for Mitochondrial Mass (AID 2282674); settings: high-content imaging, actives raise or lower the signal
# Method in brief: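 HepG2 cells dosed 1 hr with 0.39-200 uM compound (0.5% DMSO), duplicate wells. Mitochondria stained with 250 nM MitoTracker Red CMXRos for 30 min before formaldehyde fixation, imaged at 20x by ArrayScan; bidirectional fit versus DMSO.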
# [7] = APR_HepG2_MitoMembPot_1hr: Apredica 1-hour HepG2 Assay for Mitochondrial Membrane Potential (AID 2282675); settings: imaging, actives raise or lower the signal
# Method in brief: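 HepG2 cells dosed 1 hour with 0.39–200 uM compound in duplicate, 0.5% DMSO final. MitoTracker Red CMXRos (250 nM, 30 min) loaded before formaldehyde fixation; fluorescence quantified by high-content imaging, bidirectional fitting versus DMSO.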
# [8] = APR_HepG2_p53Act_1hr: Apredica 1-hour HepG2 Assay for p53 Activation (AID 2282671); settings: high-content imaging, actives raise or lower the signal
# Method in brief: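 HepG2 cells treated 1 h with compound at 0.39–200 uM (10 concentrations, duplicate) in 0.5% DMSO. Formaldehyde-fixed, permeabilised cells immunostained for p53 with Hoechst 33342; high-content imaging, bidirectional fit versus DMSO.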
# [9] = APR_HepG2_MitoticArrest_1hr: Apredica 1-hour HepG2 Assay for Mitotic Arrest (AID 2282672); settings: high-content imaging, actives raise or lower the signal
# Method in brief: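 HepG2 cells exposed 1 hr to compounds at 0.39–200 uM (0.5% v/v DMSO final), then fixed in 3.7% formaldehyde and immunostained for phospho-histone H3 with Hoechst 33342. Mitotic arrest scored by automated fluorescence imaging, fitted bidirectionally versus DMSO.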
structure (smiles),measurement,setting,value
CCC(C)Nc1c([N+](=O)[O-])cc(C(C)(C)C)cc1[N+](=O)[O-] (centres undefined),outcome,[1],inactive
same,outcome,[2],inactive
same,outcome,[3],inactive
same,outcome,[4],inactive
same,outcome,[5],inactive
same,outcome,[6],inactive
same,outcome,[7],inactive
[2H]C1([2H])[n+]2ccccc2-c2cccc[n+]2C1([2H])[2H],outcome,[1],inactive
same,outcome,[3],inactive
same,outcome,[8],inactive
same,outcome,[5],inactive
same,outcome,[6],inactive
same,outcome,[7],inactive
OCCOc1ccccc1,outcome,[1],inactive
same,outcome,[3],inactive
same,outcome,[8],inactive
same,outcome,[5],inactive
same,outcome,[6],inactive
same,outcome,[7],inactive
COP(=S)(OC)Oc1ccc([N+](=O)[O-])cc1,outcome,[1],inactive
same,outcome,[3],inactive
same,outcome,[8],inactive
same,outcome,[5],inactive
same,outcome,[6],inactive
same,outcome,[7],inactive
COC(=O)c1ccccc1S(=O)(=O)NC(=O)N(C)c1nc(C)nc(OC)n1,outcome,[1],inactive
same,outcome,[3],inactive
same,outcome,[8],inactive
same,outcome,[5],inactive
same,outcome,[6],inactive
same,outcome,[7],inactive
CCOc1nc(NC)nc(NC(=O)NS(=O)(=O)c2ccccc2C(=O)OC)n1,outcome,[1],inactive
same,outcome,[3],inactive
same,outcome,[8],inactive
same,outcome,[9],inactive
same,outcome,[5],inactive
same,outcome,[6],inactive
same,outcome,[7],inactive
CCC(C)(NC(=O)c1cc(Cl)c(C)c(Cl)c1)C(=O)CCl (centres undefined),outcome,[1],inactive
same,outcome,[3],inactive
same,outcome,[8],inactive
same,outcome,[5],inactive
same,outcome,[6],inactive
same,outcome,[7],inactive
CNC(=O)Oc1cccc(N=CN(C)C)c1,outcome,[1],inactive
same,outcome,[3],inactive
same,outcome,[8],inactive
same,outcome,[5],inactive
same,outcome,[6],inactive
same,outcome,[7],inactive
CCc1ccc(C(=O)NN(C(=O)c2cc(C)cc(C)c2)C(C)(C)C)cc1,outcome,[1],inactive
same,outcome,[3],inactive
same,outcome,[4],inactive
same,outcome,[8],inactive
same,outcome,[5],inactive
same,outcome,[6],inactive
same,outcome,[7],inactive
CNC(=O)Oc1ccccc1OC(C)C,outcome,[1],inactive
same,outcome,[3],inactive
same,outcome,[8],inactive
same,outcome,[5],inactive
same,outcome,[6],inactive
same,outcome,[7],inactive
O=C(O)CCCOc1ccc(Cl)cc1Cl,outcome,[1],inactive
same,outcome,[3],inactive
same,outcome,[8],inactive
same,outcome,[9],inactive
same,outcome,[5],inactive
same,outcome,[6],inactive
same,outcome,[7],inactive
CC(C)(C)C(O)/C(=C\c1ccc(Cl)cc1Cl)n1cncn1 (centres undefined),outcome,[1],inactive
same,outcome,[3],inactive
same,outcome,[4],inactive
same,outcome,[8],inactive
same,outcome,[5],inactive
same,outcome,[6],inactive
same,outcome,[7],inactive
CC(C)OC(=O)Nc1cccc(Cl)c1,outcome,[1],inactive
same,outcome,[3],inactive
same,outcome,[8],inactive
same,outcome,[5],inactive
same,outcome,[6],inactive
same,outcome,[7],inactive
O=C(O)COc1ccc(Cl)cc1Cl,outcome,[1],inactive
same,outcome,[3],inactive
same,outcome,[8],inactive
same,outcome,[5],inactive
same,outcome,[6],inactive
same,outcome,[7],inactive
CN1CSC(=S)N(C)C1,outcome,[1],inactive
same,outcome,[3],inactive
same,outcome,[4],inactive
same,outcome,[8],inactive
same,outcome,[5],inactive
same,outcome,[6],inactive
same,outcome,[7],inactive
COC(=O)c1ccccc1S(=O)(=O)NC(=O)Nc1nc(C)nc(OC)n1,outcome,[1],inactive
same,outcome,[3],inactive
same,outcome,[8],inactive
same,outcome,[5],inactive
same,outcome,[6],inactive
same,outcome,[7],inactive
ClC1C(Cl)C(Cl)C(Cl)C(Cl)C1Cl (centres undefined),outcome,[1],inactive
same,outcome,[3],inactive
same,outcome,[8],inactive
same,outcome,[5],inactive
same,outcome,[6],inactive
same,outcome,[7],inactive
CC1(C)C(C=C(Cl)Cl)C1C(=O)OC(C#N)c1ccc(F)c(Oc2ccccc2)c1 (centres undefined),outcome,[1],inactive
same,outcome,[3],inactive
same,outcome,[8],inactive
same,outcome,[5],inactive
same,outcome,[6],inactive
same,outcome,[7],inactive
CC[C@H](C)[C@H]1O[C@]2(C=C[C@@H]1C)C[C@@H]1C[C@@H](C/C=C(\C)[C@@H](O[C@H]3C[C@H](OC)[C@@H](O[C@H]4C[C@H](OC)[C@@H](O)[C@H](C)O4)[C@H](C)O3)[C@@H](C)/C=C/C=C3\CO[C@@H]4[C@H](O)C(C)=C[C@@H](C(=O)O1)[C@]34O)O2 (tested in a mixture with another compound),outcome,[1],inactive
same,outcome,[3],inactive
same,outcome,[8],inactive
same,AC50,[9],12.6 µM (active)
same,AC50,[5],22.5 µM (active)
same,AC50,[6],26.8 µM (active)
same,outcome,[7],inactive
CCCN(CCOc1c(Cl)cc(Cl)cc1Cl)C(=O)n1ccnc1,outcome,[1],inactive
same,outcome,[3],inactive
same,outcome,[8],inactive
same,outcome,[5],inactive
same,outcome,[6],inactive
same,outcome,[7],inactive
CC(C)(C)C(O)C(Oc1ccc(Cl)cc1)n1cncn1 (centres undefined),outcome,[1],inactive
same,outcome,[3],inactive
same,outcome,[8],inactive
same,outcome,[5],inactive
same,outcome,[6],inactive
same,outcome,[7],inactive
O=C(Nc1ccccc1)Nc1cnns1,outcome,[1],inactive
same,outcome,[3],inactive
same,outcome,[8],inactive
same,outcome,[9],inactive
same,outcome,[5],inactive
same,outcome,[6],inactive
same,AC50,[7],76.2 µM (active)
CCN(CC)C(=O)SCc1ccc(Cl)cc1,outcome,[1],inactive
same,outcome,[3],inactive
same,outcome,[4],inactive
same,outcome,[8],inactive
same,outcome,[5],inactive
same,outcome,[6],inactive
same,outcome,[7],inactive
CCS(=O)(=O)c1cccnc1S(=O)(=O)NC(=O)Nc1nc(OC)cc(OC)n1,outcome,[1],inactive
same,outcome,[3],inactive
same,outcome,[8],inactive
same,outcome,[9],inactive
same,outcome,[5],inactive
same,outcome,[6],inactive
same,outcome,[7],inactive
O=S1OCC2C(CO1)C1(Cl)C(Cl)=C(Cl)C2(Cl)C1(Cl)Cl (centres undefined),outcome,[1],inactive
same,outcome,[3],inactive
same,outcome,[8],inactive
same,outcome,[5],inactive
same,outcome,[6],inactive
same,AC50,[7],118 µM (active)
CC(C)N(C(=O)COc1nnc(C(F)(F)F)s1)c1ccc(F)cc1,outcome,[1],inactive
same,outcome,[3],inactive
same,outcome,[8],inactive
same,outcome,[5],inactive
same,outcome,[6],inactive
same,outcome,[7],inactive
CCOCN(C(=O)CCl)c1c(C)cccc1CC,outcome,[1],inactive
same,outcome,[3],inactive
same,outcome,[8],inactive
same,outcome,[9],inactive
same,outcome,[5],inactive
same,outcome,[6],inactive
same,outcome,[7],inactive
O=C1c2ccccc2C(=O)N1SC(Cl)(Cl)Cl,outcome,[1],inactive
same,outcome,[3],inactive
same,outcome,[8],inactive
same,outcome,[5],inactive
same,outcome,[6],inactive
same,outcome,[7],inactive
